Compound activity from PubChem.
The list is not random: actives were taken first. Their share in the collection is about 4.1%.
DAX1 inh-1 – inhibitors of human orphan nuclear receptor DAX1 (NR0B1); P51843; HEK293 Gal4-DAX1 luciferase reporter, luminescence; inhibition, % at 6.75 µM; 340,000 compounds, 0.99% hits; AID 504766;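 active = inhibition above the mean over all tested compounds plus 3 SD, cut at about 4.2% in these data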;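 also: inhibition shows as a rise in luminescence from relieved DAX1 repression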
Target sequence (P51843 207-470 limits assumed): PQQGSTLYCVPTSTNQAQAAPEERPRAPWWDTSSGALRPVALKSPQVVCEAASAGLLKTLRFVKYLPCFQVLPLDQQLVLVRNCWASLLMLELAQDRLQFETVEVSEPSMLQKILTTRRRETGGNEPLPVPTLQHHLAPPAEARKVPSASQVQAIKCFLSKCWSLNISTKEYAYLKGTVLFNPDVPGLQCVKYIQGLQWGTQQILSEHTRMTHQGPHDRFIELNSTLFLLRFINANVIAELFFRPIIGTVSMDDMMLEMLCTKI
DAX1 inh-2 – blocks DAX1 repression of SF-1 activated StAR promoter. HEK293T StAR-luciferase reporter, SF-1/DAX-1 repression relief. inhibition, % at 6.8 µM. 370,000 compounds, 1.1% hits. AID 652010;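 active = inhibition above the mean over all tested compounds plus 3 SD, cut at about 3.6% in these data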;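 also: higher inhibition means more luminescence from relief of DAX-1 repression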
hgDAF12 agonist – hgDAF-12 agonism, primary luciferase screen; HEK293 GAL4-hgDAF12 UAS-luciferase reporter, agonist luminescence; normalized to butyrate control; activation, % at 6.8 µM; 370,000 compounds, 1.8% hits; AID 687014;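 active = activation above a cutoff set at the mean of all screened compounds plus 3 SD, cut at about 10% in these data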
hcDAF-12 act – activators of H. contortus DAF-12 nuclear receptor. activation, % at 6.8 µM. AID 652067. HEK293 hcDAF-12 lit1-tk-luc reporter, luminescence; 0% DMSO, 100% Δ7-dafachronic acid. 370,000 compounds, 1.4% hits;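 active = activation above the mean of all tested compounds plus 3 SD, cut at about 5.5% in these data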
ssDAF-12 act – S. stercoralis DAF-12 activation, primary screen. HEK293 ssDAF-12/GRIP1 lit1-tk-luc reporter, luminescence; % of 3 µM dafachronic acid response. 370,000 compounds, 1% hits. activation, % at 6.8 µM;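 active = activation above the mean over all tested compounds plus 3 SD, cut at about 0.9% in these data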
A number is an active result.

What do the screens show for `COC(=O)[C@@]12CCCCC=C1N(CCc1ccc(Cl)cc1)C(=O)[C@H]2CC(=O)NCC12CC3CC(CC(C3)C1)C2`?
DAX1 inh-2: inactive; hgDAF12 agonist: inactive; hcDAF-12 act: inactive; ssDAF-12 act: inactive

Results for O=C(O)C(Cc1ccccc1)N1C(=O)c2ccccc2C1=O (stereo not drawn) ?
DAX1 inh-1: inactive; DAX1 inh-2: inactive; hgDAF12 agonist: inactive; hcDAF-12 act: inactive; ssDAF-12 act: inactive

Results for COc1ccc(NC(=O)NC2CCCCCCC2)cc1OC ?
DAX1 inh-1: inactive; DAX1 inh-2: 4.4; hgDAF12 agonist: inactive; hcDAF-12 act: inactive; ssDAF-12 act: inactive

Results for COCc1cc(N2CCNC[C@H]2C)ccc1N1CCN(Cc2ccccc2)[C@@H](C)C1 ?
DAX1 inh-2: inactive; hgDAF12 agonist: inactive; hcDAF-12 act: inactive; ssDAF-12 act: inactive

Results for c1ccc(SC23CCCCN(CCC2)C32OCCO2)cc1 (stereo not drawn) ?
DAX1 inh-2: inactive; hgDAF12 agonist: inactive; hcDAF-12 act: inactive; ssDAF-12 act: inactive

Results for Cc1cc(NC(=O)c2cccs2)ncc1NC(=O)C(C)C ?
DAX1 inh-1: inactive; DAX1 inh-2: inactive; hgDAF12 agonist: 11; hcDAF-12 act: inactive; ssDAF-12 act: inactive

Results for Clc1ccc(CSc2nnc(-c3ccccn3)n2Cc2cccs2)cc1Cl ?
DAX1 inh-2: 4.2; hgDAF12 agonist: inactive; hcDAF-12 act: inactive; ssDAF-12 act: inactive

How did CCOc1ccc(N(CC(=O)Nc2ccc(C)cc2)S(C)(=O)=O)cc1 do in these assays?
DAX1 inh-1: inactive; DAX1 inh-2: inactive; hgDAF12 agonist: 12; hcDAF-12 act: inactive; ssDAF-12 act: inactive

What do the screens show for `c1csc(-c2nnc(SCc3cccc4ccccc34)o2)c1`?
DAX1 inh-2: inactive; hgDAF12 agonist: inactive; hcDAF-12 act: inactive; ssDAF-12 act: inactive

What do the screens show for `Cc1ccccc1C(=O)NC1CCN(CC(=O)NCc2cccs2)CC1`?
DAX1 inh-1: 5.2; DAX1 inh-2: inactive; hgDAF12 agonist: inactive; hcDAF-12 act: inactive; ssDAF-12 act: inactive

What do the screens show for `O=C(COc1ccc2c(c1)OCO2)Nc1ccccc1F`?
DAX1 inh-1: inactive; DAX1 inh-2: inactive; hgDAF12 agonist: 13; hcDAF-12 act: inactive; ssDAF-12 act: inactive

What do the screens show for `Cc1ccc(Nc2nc(N)nc(COC(=O)C3=COCCO3)n2)cc1`?
DAX1 inh-1: inactive; DAX1 inh-2: 3.6; hgDAF12 agonist: inactive; hcDAF-12 act: inactive; ssDAF-12 act: inactive

How did Cc1ccccc1NC(=O)NCCc1nc2ccccc2[nH]1 do in these assays?
DAX1 inh-1: inactive; DAX1 inh-2: inactive; hgDAF12 agonist: inactive; hcDAF-12 act: inactive; ssDAF-12 act: inactive

Results for COc1cc2c(cc1OC)C(C)=NC1(CCCCC1)C2 ?
DAX1 inh-1: 4.6; DAX1 inh-2: inactive; hgDAF12 agonist: inactive; hcDAF-12 act: inactive; ssDAF-12 act: inactive

What do the screens show for `Cc1ccsc1/C=N\NC(=O)c1cc(C(C)(C)C)[nH]n1`?
DAX1 inh-1: inactive; DAX1 inh-2: inactive; hgDAF12 agonist: 10.8; hcDAF-12 act: inactive; ssDAF-12 act: inactive

How did Cc1ccc(C)c(NC(=O)C(=O)NCCCN2CCOCC2)c1 do in these assays?
DAX1 inh-1: inactive; DAX1 inh-2: inactive; hgDAF12 agonist: 11; hcDAF-12 act: inactive; ssDAF-12 act: inactive

What do the screens show for `O=S(=O)(c1ccc(F)cc1)N1CCCc2nc(-c3ccc(Br)cc3)ccc21`?
DAX1 inh-2: inactive; hgDAF12 agonist: inactive; hcDAF-12 act: inactive; ssDAF-12 act: inactive

How did CC(C(=O)NCc1ccccc1)n1c(CSCCOc2ccccc2)nc2ccccc21 (stereo not drawn) do in these assays?
DAX1 inh-2: inactive; hgDAF12 agonist: inactive; hcDAF-12 act: inactive; ssDAF-12 act: inactive

How did Cc1ccc(NC(=O)CCc2c(C)nn(-c3ccc(N4CCCCC4)nn3)c2C)cc1C do in these assays?
DAX1 inh-1: inactive; DAX1 inh-2: inactive; hgDAF12 agonist: inactive; hcDAF-12 act: inactive; ssDAF-12 act: inactive

What do the screens show for `CC1(C)Nc2ccccc2C(=O)N1NC(=O)c1ccccc1`?
DAX1 inh-1: inactive; DAX1 inh-2: inactive; hgDAF12 agonist: inactive; hcDAF-12 act: 5.7; ssDAF-12 act: inactive

How did O=[N+]([O-])c1cccc(-c2nnc(-c3ccc4c(c3)OCO4)o2)c1 do in these assays?
DAX1 inh-1: inactive; DAX1 inh-2: inactive; hgDAF12 agonist: inactive; hcDAF-12 act: inactive; ssDAF-12 act: inactive

Results for CN1CCCCC(NC(=O)c2ccccc2)C1=O (stereo not drawn) ?
DAX1 inh-2: inactive; hgDAF12 agonist: inactive; hcDAF-12 act: inactive; ssDAF-12 act: inactive

Results for c1ccc(COc2ccc(CNCc3cccnc3)cc2)cc1 ?
DAX1 inh-1: inactive; DAX1 inh-2: inactive; hgDAF12 agonist: inactive; hcDAF-12 act: inactive; ssDAF-12 act: inactive

What do the screens show for `COC(=O)[C@H](C(C)C)N(Cc1cn(CC2CCCCC2)nn1)S(=O)(=O)c1ccc(F)cc1Br`?
DAX1 inh-2: inactive; hgDAF12 agonist: inactive; hcDAF-12 act: inactive; ssDAF-12 act: inactive

Results for O=C(NCc1ccccc1)c1ccc(F)c(F)c1 ?
DAX1 inh-1: inactive; DAX1 inh-2: inactive; hgDAF12 agonist: inactive; hcDAF-12 act: inactive; ssDAF-12 act: inactive

How did COc1cccc(-c2nc(-c3ccc4c(c3)NC(=O)CO4)cs2)c1 do in these assays?
DAX1 inh-1: inactive; DAX1 inh-2: inactive; hgDAF12 agonist: 11; hcDAF-12 act: inactive; ssDAF-12 act: inactive

Results for O=C(CN1CCN(Cc2ccc3c(c2)OCO3)CC1)Nc1ccc(F)cc1 ?
DAX1 inh-1: 4.8; DAX1 inh-2: inactive; hgDAF12 agonist: inactive; hcDAF-12 act: inactive; ssDAF-12 act: inactive

How did CN(Cc1ccco1)S(=O)(=O)c1nnc(NC(=O)c2ccccc2Cl)s1 do in these assays?
DAX1 inh-1: inactive; DAX1 inh-2: inactive; hgDAF12 agonist: inactive; hcDAF-12 act: inactive; ssDAF-12 act: inactive

How did O=C(CCS(=O)(=O)c1ccccc1)Nc1nc2cc3c(cc2s1)OCO3 do in these assays?
DAX1 inh-1: 4.9; DAX1 inh-2: inactive; hgDAF12 agonist: inactive; hcDAF-12 act: inactive; ssDAF-12 act: inactive

How did C=CCN1C(C(=O)OC)CN(Cc2cn(Cc3ccc(OC)cc3)nn2)CCS1(=O)=O (stereo not drawn) do in these assays?
DAX1 inh-2: inactive; hgDAF12 agonist: inactive; hcDAF-12 act: inactive; ssDAF-12 act: inactive

How did Cc1ccc(SCc2nc(N)nc(Nc3ccccc3C)n2)cc1C do in these assays?
DAX1 inh-1: inactive; DAX1 inh-2: inactive; hgDAF12 agonist: inactive; hcDAF-12 act: inactive; ssDAF-12 act: inactive

What do the screens show for `Nc1nc(CSc2n[nH]c(-c3ccccc3)n2)nc(Nc2ccccc2)n1`?
DAX1 inh-1: inactive; DAX1 inh-2: inactive; hgDAF12 agonist: inactive; hcDAF-12 act: inactive; ssDAF-12 act: inactive
